Shh pathway inh: Hedgehog pathway signaling inhibitors, primary screen, luminescence, Shh-LIGHT2 cells, Gli-luciferase | Shh-LIGHT2 Gli-luciferase reporter, 30 h | inhibition, % (no concentration beside the values) | 22,000 tested, 2.1% active | AID 2313, 2010;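 active = mean inhibition across valid replicates above about 65%, limit read from the data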;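 also: pathway switched on by Shh-conditioned medium diluted 1 in 25 in low serum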
MITF inh: inhibitors of MITF, primary screen, MITF inhibitor project, cell-based, luminescence. TRPM1 promoter luciferase, 24 h. inhibition, % (test concentration not listed). 37,000 tested, 0.28% active. AID 2240, 2010; in the data active = inhibition above about 85%;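 also: human melanocyte line stably carrying TRPM1 promoter luciferase reporter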
PD-1 reversal: activators reversing PD-1 mediated T-cell inhibition, primary screen, luminescence, primary human CD4 T cells, PD-L1 beads. CellTiter-Glo 96 h. activation, % (no concentration beside the values). 29,000 tested, under 10 active. AID 2316, 2010; call rule not given here
Each line names hits and unclear results; the compound was inactive in the other large screens. The entries come from a sample that favours hits as a whole.

C[C@@H]1CN([C@H](C)CO)C(=O)c2cccc(NC(=O)Nc3ccc(F)cc3)c2O[C@@H]1CN(C)S(=O)(=O)c1ccc(F)cc1	none
C[C@]12CCC3c4ccc(O)cc4CCC3C1CCC2=O (stereo partly drawn)	Shh pathway inh 89 (no result: PD-1 reversal)
Cc1nc2c([nH]1)C(c1ccc(C(C)C)cc1)C(C#N)=C(N)O2 (stereo not drawn)	none
Cc1ccc(S(=O)(=O)N(C)C[C@@H]2Oc3c(NC(=O)Nc4ccccc4)cccc3C(=O)N([C@@H](C)CO)C[C@@H]2C)cc1	Shh pathway inh 106.6
C[C@H](CO)N1C[C@H](C)[C@H](CN(C)S(=O)(=O)c2ccc(Cl)cc2)Oc2c(NC(=O)Nc3ccc(F)cc3)cccc2C1=O	Shh pathway inh 116.6
C[C@H](CO)N1C[C@H](C)[C@H](CN(C)S(=O)(=O)c2ccc(F)cc2)Oc2c(NC(=O)C3CC3)cccc2C1=O	Shh pathway inh 102.6
On1onc2c3cc(-c4ccccc4)nc3ccc21	Shh pathway inh 99
C[C@@H]1CN([C@H](C)CO)C(=O)c2cccc(NC(=O)Nc3ccc4c(c3)OCO4)c2O[C@@H]1CN(C)C(=O)Nc1ccc(C(F)(F)F)cc1	none
CCOC(=O)CN(C)C1=NS(=O)(=O)c2ccccc21	none (no result: Shh pathway inh)
CC(=O)N1c2ccccc2C(C)(c2ccccc2)CC1(C)C (stereo not drawn)	none
C[C@H](CO)N1C[C@H](C)[C@H](CN(C)S(=O)(=O)c2ccc(Cl)cc2)Oc2c(NC(=O)Nc3ccccc3)cccc2C1=O	Shh pathway inh 117.0 (no result: PD-1 reversal)
C[C@H](CO)N1C[C@H](C)[C@H](CN(C)S(=O)(=O)c2ccc(F)cc2)Oc2c(NC(=O)Nc3cccc4ccccc34)cccc2C1=O	Shh pathway inh 74.7
COc1ccc2c(c1)CCC1C2CCC2(C)C(=O)CCC12 (stereo not drawn)	none
CCc1nnc(NS(=O)(=O)c2ccc(NC(=O)c3ccc(F)cc3)cc2)s1	none (no result: Shh pathway inh, PD-1 reversal)
Cc1noc(C)c1S(=O)(=O)Nc1cccc2c1O[C@@H](CN(C)S(=O)(=O)c1cccs1)[C@@H](C)CN([C@@H](C)CO)C2=O	none
CNC(=O)[C@H]1O[C@@H](n2cnc3c(NCc4cccc(I)c4)ncnc32)C(O)[C@H]1O (stereo partly drawn)	none (no result: PD-1 reversal)
COc1c(Cc2ccccc2O)c(O)c(Cc2ccccc2O)c(O)c1C(=O)CCc1ccccc1	Shh pathway inh 89, MITF inh 91
CC(C)NC(=O)Nc1cccc2c1O[C@H](CN(C)S(C)(=O)=O)[C@H](C)CN([C@H](C)CO)C2=O	none
C[C@@H]1CN([C@H](C)CO)C(=O)c2cccc(NC(=O)C3CC3)c2O[C@H]1CN(C)S(=O)(=O)c1cccs1	none
COc1ccc(S(=O)(=O)Nc2cccc3c2O[C@@H](CN(C)Cc2ccncc2)[C@@H](C)CN([C@@H](C)CO)C3=O)cc1	none
O[C@H]1C=C2CCN3Cc4cc5c(cc4C(C23)[C@@H]1O)OCO5 (stereo partly drawn)	Shh pathway inh 99 (no result: PD-1 reversal)
COc1ccc(NC(=O)Nc2cccc3c2O[C@H](CN(C)S(=O)(=O)c2ccc(C)cc2)[C@H](C)CN([C@H](C)CO)C3=O)cc1	none
C[C@H]1CN([C@@H](C)CO)C(=O)Cc2cc(NC(=O)CCC(F)(F)F)ccc2O[C@H]1CN(C)Cc1ccc(C(=O)O)cc1	none
Nc1ccc(-c2nnc(SCC(=O)Nc3ccc(Br)cc3F)n2-c2ccccc2)cc1	none (no result: Shh pathway inh)
OCCCn1c(-c2ccccc2)cn2c3ccccc3nc12	MITF inh 98 (no result: Shh pathway inh, PD-1 reversal)
C[C@@H]1CN([C@H](C)CO)C(=O)c2cc(NC(=O)Nc3ccc4c(c3)OCO4)ccc2O[C@H]1CN(C)C(=O)Nc1ccc2c(c1)OCO2	none
C[C@H](CO)N1C[C@H](C)[C@H](CN(C)S(=O)(=O)c2cccs2)Oc2c(NC(=O)C3CC3)cccc2C1=O	Shh pathway inh 84.9 (no result: PD-1 reversal)
COc1ccc(OC)c(NC(=O)COc2ccc3c(=O)c(Oc4ccccc4Br)coc3c2)c1	MITF inh 95 (no result: Shh pathway inh)

High-throughput results as filed in PubChem.
